From PubChem BioAssay
The source made the active and inactive calls. Unless noted, no rule for the calls is given here.

Key:
[1] = anti-His antibody binders, primary screen, artefact control for SMM control protein annotation, biochemical, small-molecule microarray, 635 nm fluorescence (AID 1128); details: anti-His Alexa647 antibody binding, higher = more signal;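 also: score merges feature fluorescence with signal-to-noise for each printed compound spot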
[2] = tested on: Human papillomavirus type 1a E7 protein (residues 1-88); experiment: HPV1a E7 small-molecule binders, primary screen, biochemical, small-molecule microarray, residues 1-88, 635 nm (AID 1129); details: small-molecule microarray binding, fluorescence 635 nm; higher = more signal
[3] = molecular target: Focal adhesion kinase 1 (Homo sapiens) (UniProt Q05397); experiment: small-molecule microarray binders of FAK, primary screen, biochemical, 635/667 nm fluorescence, BSA, DTT (AID 1130); details: PTK2 binding, 635 nm fluorescence, higher = more signal;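 also: composite of spot emission at 667 nm and signal to noise over triplicate slides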
[4] = tested on: Fibrinogen (Alexa647-labelled); experiment: fibrinogen binders on compound microarrays, profiling panel, artefact control for SMM control-protein annotation, biochemical, small-molecule microarray, 635/667 nm fluorescence (AID 1131); details: fibrinogen-A647 binding fluorescence, higher = more signal;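 also: z-score merges 667 nm fluorescence with per-spot signal-to-noise over triplicate slides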
[5] = molecular target: Follistatin (Homo sapiens) (UniProt P19883); experiment: follistatin binders on small-molecule microarrays, primary screen, biochemical, small-molecule microarray, 635/667 nm fluorescence (AID 1132); details: FST binding, 635 nm fluorescence, higher = more signal
[6] = molecular target: Fibroblast growth factor 2 (Homo sapiens) (UniProt P09038); experiment: FGF2 binders on small-molecule microarrays, primary screen, biochemical, small-molecule microarray, 635/667 nm fluorescence (AID 1133); details: small-molecule microarray binding, FGF2, fluorescence 635/667; higher = more signal
[7] = mitochondrial membrane potential change in A549 cells, profiling panel, cell-based, JC-1 fluorescence, basal, 24 h, 100 nL (AID 1138); details: higher = more signal;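 also: A549 lung adenocarcinoma cells under basal conditions with no added stimulus; test concentration not given here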
Lefty1 = Lefty1 binders on small-molecule microarrays, primary screen, biochemical, small-molecule microarray, 635/667 nm fluorescence (AID 1139); details: small-molecule microarray binding, fluorescence 635/667; higher = more signal
[8] = tested on: wheat germ agglutinin (Triticum aestivum), Alexa647-labelled; experiment: wheat germ agglutinin binders on compound microarrays, profiling panel, artefact control for SMM control-protein annotation, biochemical, small-molecule microarray, 635/667 nm fluorescence (AID 1140); details: WGA-A647 binding, 635 nm fluorescence, higher = more signal;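 also: score merges 667 nm feature emission with signal to noise over triplicate slides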
[9] = molecular target: Luciferin 4-monooxygenase (Photinus pyralis) (UniProt P08659); experiment: firefly luciferase enzyme inhibitors, primary screen, biochemical, luminescence, purified enzyme, 2006 set (AID 1141); details: SteadyGlo luminescence, 30 min, higher = more signal, called active from +8 up or from −8 down;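 also: cell-free assay with purified firefly luciferase at 100 ng per well in PBS; test concentration not given here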
[10] = tested on: Wnt5a (protein binding on small-molecule microarray); experiment: Wnt5a binders on small-molecule microarray, primary screen, biophysical, 635/667 nm fluorescence (AID 1142); details: 635 nm fluorescence, higher = more signal;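 also: fluorescence read at 667 nm with signal to noise per printed feature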
[11] = cell viability in Huh7 cells, primary screen, cytotoxicity control for HCV replication inhibitor project, CellTiter-Glo luminescence, basal, 48 h (AID 1143); details: Huh7 HCV replicon, higher = more signal, called active from +8 up or from −8 down;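 also: Huh7 hepatoma cells carrying a hepatitis C replication reporter with no stimulus; test concentration not given here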
[12] = P. aeruginosa biofilm formation inhibitors, primary screen, PAO1 strain, BacTiter-Glo luminescence, LB-PBS (AID 1144); details: 12 h, higher = more signal
[13] = CREB reporter modulators without forskolin, primary screen, cell-based, PC12, CRE-LacZ reporter, unstimulated (AID 1145); details: no forskolin, luminescence, 4.5 h, higher = more signal, called active from +8 up or from −8 down
[14] = CREB reporter modulators under forskolin, primary screen, cell-based, PC12, CRE-LacZ reporter, forskolin-stimulated (AID 1146); details: luminescence, 4.5 h, higher = more signal, called active from +8 up or from −8 down;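 also: PC12 cells with 6xCRE LacZ reporter stimulated by forskolin 10 µM; beta-galactosidase reporter signal reflecting CREB driven transcription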
[15] = molecular target: Streptavidin (Streptomyces avidinii) (UniProt P22629); experiment: streptavidin binders on small-molecule microarray, primary screen, artefact control for SMM compound annotation, biophysical, 635/667 nm fluorescence (AID 1147); details: streptavidin binding, higher = more signal;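 also: signal reflects streptavidin binding to arrayed compounds as a control protein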
[16] = small-molecule binders of probe aInhba, primary screen, biochemical, small-molecule microarray, 635/667 nm fluorescence (AID 1148); details: higher = more signal;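 also: score merges 667nm spot fluorescence with signal-to-noise for antibody binding to printed compounds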
Torsin-1A (Homo sapiens) [17] = molecular target: Torsin-1A (Homo sapiens) (UniProt O14656); experiment: torsin A binders from cell lysate, primary screen, small-molecule microarray, wild-type, 635/667 nm (AID 1149); details: COS7 hTOR1A-WT lysate, 635 nm fluorescence, higher = more signal
Torsin-1A (Homo sapiens) [18] = molecular target: Torsin-1A (Homo sapiens) (UniProt O14656); experiment: small-molecule binders of mutant TOR1A in lysate, primary screen, cell lysate, small-molecule microarray, COS7 lysate, 635/667 nm fluorescence (AID 1150); details: COS7 hTOR1A mutant lysate, 635 nm fluorescence, higher = more signal;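 also: score pools 667 nm emission and signal to noise measuring lysate protein binding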
[19] = tested on: Sonic hedgehog protein (Shh); experiment: small-molecule binders of Shh protein, primary screen, biochemical, small-molecule microarray, 635/667 nm fluorescence (AID 1151); details: small-molecule microarray binding, 635 nm fluorescence; higher = more signal;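 also: Shh protein binding to compounds spotted on small-molecule microarray slides; score combines spot fluorescence intensity with signal-to-noise across triplicate slides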

Sequence of Focal adhesion kinase 1 (Homo sapiens) (Q05397 whole entry, looked up): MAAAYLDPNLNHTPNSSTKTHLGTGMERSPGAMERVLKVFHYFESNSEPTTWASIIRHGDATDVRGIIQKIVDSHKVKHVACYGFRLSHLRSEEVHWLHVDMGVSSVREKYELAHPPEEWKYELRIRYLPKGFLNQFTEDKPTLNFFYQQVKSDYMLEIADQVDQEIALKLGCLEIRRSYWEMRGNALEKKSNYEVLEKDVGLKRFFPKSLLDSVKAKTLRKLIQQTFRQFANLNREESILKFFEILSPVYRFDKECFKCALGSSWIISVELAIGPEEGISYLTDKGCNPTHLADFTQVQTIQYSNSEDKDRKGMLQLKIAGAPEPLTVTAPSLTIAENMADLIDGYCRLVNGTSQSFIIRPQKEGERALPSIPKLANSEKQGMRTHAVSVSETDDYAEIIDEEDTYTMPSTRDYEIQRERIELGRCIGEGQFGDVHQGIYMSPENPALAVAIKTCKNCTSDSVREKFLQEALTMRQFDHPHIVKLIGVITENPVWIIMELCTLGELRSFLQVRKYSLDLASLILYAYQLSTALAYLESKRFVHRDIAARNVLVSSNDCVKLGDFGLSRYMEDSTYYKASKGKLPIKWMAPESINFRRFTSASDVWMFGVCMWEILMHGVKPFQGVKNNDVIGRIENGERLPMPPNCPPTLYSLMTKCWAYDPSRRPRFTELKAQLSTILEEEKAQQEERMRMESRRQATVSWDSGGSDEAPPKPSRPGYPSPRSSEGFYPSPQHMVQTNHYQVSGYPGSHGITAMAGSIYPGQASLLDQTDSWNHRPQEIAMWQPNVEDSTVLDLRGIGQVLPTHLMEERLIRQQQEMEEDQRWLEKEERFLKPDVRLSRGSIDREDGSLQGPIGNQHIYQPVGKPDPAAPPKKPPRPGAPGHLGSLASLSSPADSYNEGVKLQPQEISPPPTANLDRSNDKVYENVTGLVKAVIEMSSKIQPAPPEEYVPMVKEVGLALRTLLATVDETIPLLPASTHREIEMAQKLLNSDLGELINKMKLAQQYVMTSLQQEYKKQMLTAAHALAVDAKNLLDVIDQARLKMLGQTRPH
Sequence of Streptavidin (Streptomyces avidinii) (P22629 whole entry, looked up): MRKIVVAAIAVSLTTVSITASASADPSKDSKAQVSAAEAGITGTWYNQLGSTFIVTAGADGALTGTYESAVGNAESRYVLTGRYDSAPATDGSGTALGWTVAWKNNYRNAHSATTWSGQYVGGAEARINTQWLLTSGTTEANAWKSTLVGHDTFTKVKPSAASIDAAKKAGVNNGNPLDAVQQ
Sequence of Torsin-1A (Homo sapiens) (O14656 whole entry, looked up): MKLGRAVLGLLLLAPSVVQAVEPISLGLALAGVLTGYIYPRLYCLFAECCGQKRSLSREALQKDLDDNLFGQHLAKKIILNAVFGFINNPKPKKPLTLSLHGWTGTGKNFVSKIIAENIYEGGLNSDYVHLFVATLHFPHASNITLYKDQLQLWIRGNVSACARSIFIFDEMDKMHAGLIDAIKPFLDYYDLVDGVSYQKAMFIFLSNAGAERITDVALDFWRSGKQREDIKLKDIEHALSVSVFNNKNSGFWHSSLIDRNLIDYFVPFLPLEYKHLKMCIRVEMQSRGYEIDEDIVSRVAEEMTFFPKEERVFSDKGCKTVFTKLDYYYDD
Sequence of Fibroblast growth factor 2 (Homo sapiens) (P09038 whole entry, looked up): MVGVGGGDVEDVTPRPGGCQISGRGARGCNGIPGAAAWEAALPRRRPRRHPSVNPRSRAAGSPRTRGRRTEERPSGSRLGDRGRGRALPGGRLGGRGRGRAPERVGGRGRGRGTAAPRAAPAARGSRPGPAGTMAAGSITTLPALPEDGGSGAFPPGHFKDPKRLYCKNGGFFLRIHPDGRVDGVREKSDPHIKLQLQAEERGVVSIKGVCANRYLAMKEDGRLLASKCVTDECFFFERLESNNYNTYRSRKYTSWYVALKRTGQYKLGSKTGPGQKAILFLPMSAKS
Sequence of Follistatin (Homo sapiens) (P19883 whole entry, looked up): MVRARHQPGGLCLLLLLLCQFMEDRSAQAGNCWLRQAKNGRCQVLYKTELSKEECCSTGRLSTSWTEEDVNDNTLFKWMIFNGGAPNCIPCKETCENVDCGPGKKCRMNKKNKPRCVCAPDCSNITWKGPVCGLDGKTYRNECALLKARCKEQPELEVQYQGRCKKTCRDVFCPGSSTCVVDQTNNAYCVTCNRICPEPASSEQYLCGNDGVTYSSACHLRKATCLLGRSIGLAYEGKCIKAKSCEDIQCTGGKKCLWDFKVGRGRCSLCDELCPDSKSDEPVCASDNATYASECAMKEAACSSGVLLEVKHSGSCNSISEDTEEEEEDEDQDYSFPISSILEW
Sequence of Luciferin 4-monooxygenase (Photinus pyralis) (P08659 whole entry, looked up): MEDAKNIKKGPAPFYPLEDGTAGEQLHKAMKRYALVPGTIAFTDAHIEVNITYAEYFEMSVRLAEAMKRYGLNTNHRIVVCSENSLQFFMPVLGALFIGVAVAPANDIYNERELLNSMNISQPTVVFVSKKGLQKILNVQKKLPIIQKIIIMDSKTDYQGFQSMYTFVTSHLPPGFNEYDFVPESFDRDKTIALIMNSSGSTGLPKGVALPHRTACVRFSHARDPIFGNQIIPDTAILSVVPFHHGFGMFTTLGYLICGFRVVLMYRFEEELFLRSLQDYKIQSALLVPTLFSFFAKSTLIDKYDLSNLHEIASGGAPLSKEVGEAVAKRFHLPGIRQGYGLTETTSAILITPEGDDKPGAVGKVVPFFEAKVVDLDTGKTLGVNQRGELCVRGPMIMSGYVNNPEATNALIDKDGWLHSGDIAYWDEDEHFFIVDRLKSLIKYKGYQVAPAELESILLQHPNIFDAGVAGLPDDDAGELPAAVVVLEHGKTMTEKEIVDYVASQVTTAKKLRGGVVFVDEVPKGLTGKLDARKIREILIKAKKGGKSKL

Compound: CCOC(=O)C[C@H]1[C@H](OC(=O)Cc2ccc3c(c2)OCO3)[C@@H](NC(=O)Cc2ccc(OC)cc2)c2cc(OCCCO)ccc2N1C(=O)c1ccc2ccccc2n1
- composite z-score [1]: 0.0036
- composite z-score [2]: 0.383
- composite z-score [3]: -0.345
- composite z-score [4]: 0.172
- composite z-score [5]: 0.147
- composite z-score [6]: 0.211
- z-score [7]: 2.69
- composite z-score (Lefty1): 0.168
- composite z-score [8]: -0.119
- z-score [9]: -1.7 (inactive)
- composite z-score [10]: -0.223
- z-score [11]: -0.823 (inactive)
- z-score [12]: -0.687 (inactive)
- z-score [13]: 10.1 (active)
- z-score [14]: -1.24 (inactive)
- composite z-score [15]: 0.0739
- composite z-score [16]: -0.0547
- composite z-score (Torsin-1A (Homo sapiens) [17]): 0.183
- composite z-score (Torsin-1A (Homo sapiens) [18]): 0.714
- composite z-score [19]: 0.492

Compound: CC(CO)N1C(=O)[C@@H]2[C@H]3C(=O)OCC=C[C@H]3OC23C=CCN(C(C)(C)C)C(=O)[C@@H]13 (stereo not given in full)
- composite z-score [1]: -1.15
- composite z-score [2]: -0.833
- composite z-score [3]: -0.367
- composite z-score [4]: -0.591
- composite z-score [5]: -0.187
- composite z-score [6]: -0.0701
- z-score [7]: -0.28
- composite z-score (Lefty1): -0.114
- composite z-score [8]: -0.104
- z-score [9]: -0.069 (inactive)
- composite z-score [10]: -0.329
- z-score [11]: -0.304 (inactive)
- z-score [12]: 1.15 (inactive)
- z-score [13]: -0.354 (inactive)
- z-score [14]: -0.304 (inactive)
- composite z-score [15]: 0.769
- composite z-score [16]: -0.154
- composite z-score (Torsin-1A (Homo sapiens) [17]): -1.5
- composite z-score (Torsin-1A (Homo sapiens) [18]): -0.163
- composite z-score [19]: -0.405

Compound: O=C1O[C@H](c2ccccc2)[C@H](c2ccccc2)N2[C@H]1[C@@H](C(=O)NC[C@H](O)c1ccccc1)[C@]1(C(=O)Nc3ccc(C#CCCO)cc31)[C@H]2c1ccc(OCCO)cc1
- composite z-score [1]: 1.32
- composite z-score [2]: 1.2
- composite z-score [3]: 0.693
- composite z-score [4]: 0.738
- composite z-score [5]: 0.743
- composite z-score [6]: 0.134
- z-score [7]: -0.552
- composite z-score (Lefty1): 0.329
- composite z-score [8]: 1.01
- z-score [9]: -2.02 (inactive)
- composite z-score [10]: 0.518
- z-score [11]: -0.821 (inactive)
- z-score [12]: -0.626 (inactive)
- z-score [13]: 0.299 (inactive)
- z-score [14]: 0.0413 (inactive)
- composite z-score [15]: 0.0889
- composite z-score [16]: 0.0464
- composite z-score (Torsin-1A (Homo sapiens) [17]): 0.13
- composite z-score (Torsin-1A (Homo sapiens) [18]): 0.38
- composite z-score [19]: 1.76

Compound: C=CCNC(=O)[C@H]1[C@@H]2C(=O)O[C@@H](c3ccccc3)[C@@H](c3ccccc3)N2[C@@H](c2ccc(O)cc2)[C@]12C(=O)N(C(=O)OCCOC)c1ccccc12
- composite z-score [1]: 3.08
- composite z-score [2]: 1.24
- composite z-score [3]: 0.484
- composite z-score [4]: 0.886
- composite z-score [5]: 0.852
- composite z-score [6]: 0.198
- z-score [7]: -0.8
- composite z-score (Lefty1): 0.31
- composite z-score [8]: 0.708
- z-score [9]: -0.109 (inactive)
- composite z-score [10]: 0.381
- z-score [11]: -2.03 (inactive)
- z-score [12]: 0.309 (inactive)
- z-score [13]: 0.128 (inactive)
- z-score [14]: 5.62 (inactive)
- composite z-score [15]: -0.0654
- composite z-score [16]: 0.122
- composite z-score (Torsin-1A (Homo sapiens) [17]): 0.265
- composite z-score (Torsin-1A (Homo sapiens) [18]): 1.02
- composite z-score [19]: 1.11

Compound: COCCOC(=O)N1C(=O)[C@@]2(c3cc(C#CC4=CCCCC4)ccc31)[C@H](C(N)=O)[C@H]1C(=O)O[C@H](c3ccccc3)[C@H](c3ccccc3)N1[C@@H]2c1ccccc1OCCO
- composite z-score [1]: 1.34
- composite z-score [2]: 1.21
- composite z-score [3]: 0.143
- composite z-score [4]: 0.939
- composite z-score [5]: 1.31
- composite z-score [6]: 1.42
- z-score [7]: -1.89
- composite z-score (Lefty1): 0.943
- composite z-score [8]: 1.05
- z-score [9]: -0.591 (inactive)
- composite z-score [10]: 0.183
- z-score [11]: -6.52 (inactive)
- z-score [12]: -0.413 (inactive)
- z-score [13]: -0.333 (inactive)
- z-score [14]: -0.855 (inactive)
- composite z-score [15]: 0.483
- composite z-score [16]: 0.147
- composite z-score (Torsin-1A (Homo sapiens) [17]): 0.38
- composite z-score (Torsin-1A (Homo sapiens) [18]): 1.41
- composite z-score [19]: 1.08

Compound: COCCCNC(=O)[C@@]1(Sc2ccc(C)cc2)CC(=O)N(C2CCCCC2)[C@@H]1c1ccc(CO)cc1
- composite z-score [1]: 0.624
- composite z-score [2]: -0.454
- composite z-score [3]: 0.647
- composite z-score [4]: -1.08
- composite z-score [5]: -0.441
- composite z-score [6]: -0.511
- z-score [7]: -0.227
- composite z-score (Lefty1): -1.63
- composite z-score [8]: -0.361
- z-score [9]: 0.545 (inactive)
- composite z-score [10]: 0.0421
- z-score [11]: -0.0515 (inactive)
- z-score [12]: -0.319 (inactive)
- z-score [13]: 0.118 (inactive)
- z-score [14]: 1.7 (inactive)
- composite z-score [15]: -0.749
- composite z-score [16]: -0.154
- composite z-score (Torsin-1A (Homo sapiens) [17]): -1.51
- composite z-score (Torsin-1A (Homo sapiens) [18]): -0.424
- composite z-score [19]: -0.911

Compound: COc1cc(OC)c(C(O)C2C=CC3C(=O)N(C)C(=O)C3N2NC(=O)OC(C)(C)C)cc1Br (stereo not given)
- composite z-score [1]: 0.476
- composite z-score [2]: 1.29
- composite z-score [3]: 0.776
- composite z-score [4]: 1.03
- composite z-score [5]: 1.25
- composite z-score [6]: 0.128
- z-score [7]: -0.942
- composite z-score (Lefty1): 0.42
- composite z-score [8]: 1.23
- z-score [9]: -0.996 (inactive)
- composite z-score [10]: 0.326
- z-score [11]: 0.558 (inactive)
- z-score [12]: -0.224 (inactive)
- z-score [13]: 1.2 (inactive)
- z-score [14]: 0.922 (inactive)
- composite z-score [15]: 1.25
- composite z-score [16]: 0.194
- composite z-score (Torsin-1A (Homo sapiens) [17]): 0.443
- composite z-score (Torsin-1A (Homo sapiens) [18]): 0.315
- composite z-score [19]: 0.568

Compound: COC(=O)[C@@]1(Cc2ccc(F)cc2)[C@H]2c3cc(C(=O)N(C)C)n(Cc4cc(F)cc5c4OCOC5)c3C[C@H]2CN1C(=O)c1ccccc1
- composite z-score [1]: 1.06
- composite z-score [2]: 1.19
- composite z-score [3]: 1.5
- composite z-score [4]: 1
- composite z-score [5]: 1.04
- composite z-score [6]: -0.0284
- z-score [7]: -0.915
- composite z-score (Lefty1): 0.444
- composite z-score [8]: 1.06
- z-score [9]: -0.724 (inactive)
- composite z-score [10]: 0.462
- z-score [11]: -3.74 (inactive)
- z-score [12]: 0.258 (inactive)
- z-score [13]: 0.397 (inactive)
- z-score [14]: -0.201 (inactive)
- composite z-score [15]: 1.15
- composite z-score [16]: 0.115
- composite z-score (Torsin-1A (Homo sapiens) [17]): 0.141
- composite z-score (Torsin-1A (Homo sapiens) [18]): 0.702
- composite z-score [19]: 0.3

Compound: COCCOC(=O)N1C(=O)[C@@]2(c3cc(C#CC4=CCCCC4)ccc31)[C@H](c1ccc(OCCO)cc1)N1[C@H](c3ccccc3)[C@H](c3ccccc3)OC(=O)[C@H]1[C@@H]2C(=O)NC[C@H](O)c1ccccc1
- composite z-score [1]: 0.392
- composite z-score [2]: 1.16
- composite z-score [3]: 0.499
- composite z-score [4]: 0.295
- composite z-score [5]: 1.48
- composite z-score [6]: 1.82
- z-score [7]: -1.4
- composite z-score (Lefty1): 1.65
- composite z-score [8]: -0.127
- z-score [9]: -2.06 (inactive)
- composite z-score [10]: 0.552
- z-score [11]: -2.18 (inactive)
- z-score [12]: 0.698 (inactive)
- z-score [13]: 0.354 (inactive)
- z-score [14]: -0.224 (inactive)
- composite z-score [15]: 0.785
- composite z-score [16]: 0.801
- composite z-score (Torsin-1A (Homo sapiens) [17]): 0.818
- composite z-score (Torsin-1A (Homo sapiens) [18]): 0.51
- composite z-score [19]: 1.85
